Where a name gives a salt, the structure may show the parent alone. ± gives the uncertainty stated by the source.

The test system of this test is Caenorhabditis elegans N2. The test can be described thus: food intake (mean delta OD600 / animal over 72 h) with 50 uM loxapine co-treatment (OD600 units per animal); higher = more food eaten (less suppression of loxapine-induced hyperphagia). The note with it: first compound 33 µM, loxapine concentration 50 µM. How it is done: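 C. elegans N2 adults (FUDR-sterilised, day 1) in 96-well plates fed gamma-irradiated bacteria. Each library drug (MedChemExpress FDA-approved library) at 33 uM was combined with loxapine at 50 uM. Food intake was measured as bacterial clearance: the change in OD600 from day 1 to 72 h, normalised per animal (mean over 14-21 wells of about 10-12 worms). Drugs flagged for bacterial lysis or sickness were excluded by the authors.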
For `CC(C)(C)C(=O)C(Oc1ccc(Cl)cc1)n1ccnc1` (stereo not given) [climbazole] + CN1CCN(C2=Nc3ccccc3Oc3ccc(Cl)cc32)CC1 [loxapine], the food intake was 0.0235 ± 0.012.
Regarding `CN(C)[C@@H]1C(O)=C(C(N)=O)C(=O)[C@@]2(O)C(O)=C3C(=O)c4c(O)cccc4[C@@](C)(O)[C@H]3C[C@@H]12` [Tetracycline (hydrochloride)] + CN1CCN(C2=Nc3ccccc3Oc3ccc(Cl)cc32)CC1 [loxapine], the food intake is 0.0228 ± 0.0038.
Take `C[C@]12CC[C@@H]3c4ccc(O)cc4CC[C@H]3[C@@H]1CC[C@@H]2OC(=O)CCC1CCCC1` [estradiol (cypionate)] + CN1CCN(C2=Nc3ccccc3Oc3ccc(Cl)cc32)CC1 [loxapine]: the food intake was 0.0224 ± 0.0087.
Take `CCOC(=O)/C=C(C)/C=C/C=C(C)/C=C/c1c(C)cc(OC)c(C)c1C` [etretinate] + CN1CCN(C2=Nc3ccccc3Oc3ccc(Cl)cc32)CC1 [loxapine]: the food intake is 0.0213 ± 0.0039.
Next, `CC(=O)N1CCN(c2ccc(OCC3COC(Cn4ccnc4)(c4ccc(Cl)cc4Cl)O3)cc2)CC1` (stereo not given) [ketoconazole] + CN1CCN(C2=Nc3ccccc3Oc3ccc(Cl)cc32)CC1 [loxapine]: 0.0239 ± 0.0034.
With `O=C(c1ccccc1)c1ccc2n1CCC2C(=O)O` (stereo not given) [ketorolac (romethamine salt)] + CN1CCN(C2=Nc3ccccc3Oc3ccc(Cl)cc32)CC1 [loxapine], the food intake worked out at 0.0225 ± 0.0034.
With `CCc1ccc(CCOc2ccc(CC3SC(=O)NC3=O)cc2)nc1` (stereo not given) [pioglitazone (hydrochloride)] + CN1CCN(C2=Nc3ccccc3Oc3ccc(Cl)cc32)CC1 [loxapine], the food intake worked out at 0.0215 ± 0.0041.
In the case of `NC(=O)c1cnccn1` [pyrazinamide] + CN1CCN(C2=Nc3ccccc3Oc3ccc(Cl)cc32)CC1 [loxapine], the food intake stood at 0.0222 ± 0.0034.
Take `S=C=Nc1ccc(N=C=S)cc1` [p-Phenylene diisothiocyanate] + CN1CCN(C2=Nc3ccccc3Oc3ccc(Cl)cc32)CC1 [loxapine]: the food intake stood at 0.0229 ± 0.0028.
`C=CCNC(N)=S` [allylthiourea] + CN1CCN(C2=Nc3ccccc3Oc3ccc(Cl)cc32)CC1 [loxapine]: the food intake came out at 0.0237 ± 0.003.
Next, `CN1CC(=O)N2[C@H](c3ccc4c(c3)OCO4)c3[nH]c4ccccc4c3C[C@@H]2C1=O` [tadalafil] + CN1CCN(C2=Nc3ccccc3Oc3ccc(Cl)cc32)CC1 [loxapine]: 0.0236 ± 0.0034; `CCc1c2c(nc3ccc(OC(=O)N4CCC(N5CCCCC5)CC4)cc13)-c1cc3c(c(=O)n1C2)COC(=O)[C@]3(O)CC` [Irinotecan] + CN1CCN(C2=Nc3ccccc3Oc3ccc(Cl)cc32)CC1 [loxapine]: 0.022 ± 0.003.
Turning to `C[N+]1(C)CCC(=C(c2ccccc2)c2ccccc2)CC1` [diphenmanil (methylsulfate)] + CN1CCN(C2=Nc3ccccc3Oc3ccc(Cl)cc32)CC1 [loxapine], the food intake is 0.0235 ± 0.0021.
For the molecule `CC(C)(Oc1ccc(CCNC(=O)c2ccc(Cl)cc2)cc1)C(=O)O` [bezafibrate] + CN1CCN(C2=Nc3ccccc3Oc3ccc(Cl)cc32)CC1 [loxapine], the food intake is 0.0212 ± 0.0034.
Take `O=C(O)COC(=O)Cc1ccccc1Nc1c(Cl)cccc1Cl` [aceclofenac] + CN1CCN(C2=Nc3ccccc3Oc3ccc(Cl)cc32)CC1 [loxapine]: the food intake amounted to 0.0221 ± 0.0083.
Next, `COC(=O)Nc1nc2cc([S+]([O-])c3ccccc3)ccc2[nH]1` (stereo not given) [oxfendazole] + CN1CCN(C2=Nc3ccccc3Oc3ccc(Cl)cc32)CC1 [loxapine]: 0.0214 ± 0.0037; `CNC(=O)[C@H](Cc1c[nH]c2ccccc12)NC(=O)[C@@H](CC(=O)NO)CC(C)C` + CN1CCN(C2=Nc3ccccc3Oc3ccc(Cl)cc32)CC1 [loxapine]: 0.0195 ± 0.0054.
In the case of `N=C(N)c1ccc(OCCCCCOc2ccc(C(=N)N)cc2)cc1` [pentamidine (isethionate)] + CN1CCN(C2=Nc3ccccc3Oc3ccc(Cl)cc32)CC1 [loxapine], the food intake turned out to be 0.0232 ± 0.0025.
As for `Cc1nc(C(=O)NCC(=O)O)c(O)c2ccc(Oc3ccccc3)cc12` + CN1CCN(C2=Nc3ccccc3Oc3ccc(Cl)cc32)CC1 [loxapine], the figure is 0.0228 ± 0.0037.
For the molecule `COc1cc(OC)c(C(=O)CCCN2CCCC2)c(OC)c1` [buflomedil (hydrochloride)] + CN1CCN(C2=Nc3ccccc3Oc3ccc(Cl)cc32)CC1 [loxapine], the food intake came out at 0.0222 ± 0.0028.
Regarding `Cc1ccc(Nc2nccc(N(C)c3ccc4c(C)n(C)nc4c3)n2)cc1S(N)(=O)=O` [pazopanib (hydrochloride)] + CN1CCN(C2=Nc3ccccc3Oc3ccc(Cl)cc32)CC1 [loxapine], the food intake was 0.0206 ± 0.0053.
`O=C(O)C1=C(CSc2nnnn2CS(=O)(=O)O)CS[C@@H]2[C@H](NC(=O)[C@H](O)c3ccccc3)C(=O)N12` [cefonicid (sodium)] + CN1CCN(C2=Nc3ccccc3Oc3ccc(Cl)cc32)CC1 [loxapine]: the food intake amounted to 0.0217 ± 0.018.
Regarding `Cc1cc(C2CCCCC2)n(O)c(=O)c1` [ciclopirox] + CN1CCN(C2=Nc3ccccc3Oc3ccc(Cl)cc32)CC1 [loxapine], the food intake was 0.0218 ± 0.0041.
As for `CC(CN1c2ccccc2Sc2ccccc21)N(C)C` (stereo not given) [promethazine (hydrochloride)] + CN1CCN(C2=Nc3ccccc3Oc3ccc(Cl)cc32)CC1 [loxapine], the figure is 0.0219 ± 0.0024; as for `CCN(CC)CCOC(=O)c1ccc(N)cc1` [procaine (hydrochloride)] + CN1CCN(C2=Nc3ccccc3Oc3ccc(Cl)cc32)CC1 [loxapine], 0.0224 ± 0.0034.
On to `CC1=C(C)C(=O)C(C(CCCCCC(=O)O)c2ccccc2)=C(C)C1=O` (stereo not given) [seratrodast] + CN1CCN(C2=Nc3ccccc3Oc3ccc(Cl)cc32)CC1 [loxapine], for which the food intake stood at 0.0265 ± 0.0088.
Next, `COC(=O)/C=C/C(=O)OC` [dimethyl fumarate] + CN1CCN(C2=Nc3ccccc3Oc3ccc(Cl)cc32)CC1 [loxapine]: 0.0218 ± 0.0043.
With `Nc1nnc(-c2cccc(Cl)c2Cl)c(N)n1` [lamotrigine] + CN1CCN(C2=Nc3ccccc3Oc3ccc(Cl)cc32)CC1 [loxapine], the food intake is 0.0237 ± 0.008.
Turning to `CS(=O)(=O)c1ccc([C@@H](O)[C@@H](CO)NC(=O)C(Cl)Cl)cc1` [thiamphenicol] + CN1CCN(C2=Nc3ccccc3Oc3ccc(Cl)cc32)CC1 [loxapine], the food intake was 0.0228 ± 0.0025.
As for `Cc1cccc(-c2nn3c(c2-c2ccnc4ccc(C(N)=O)cc24)CCC3)n1` + CN1CCN(C2=Nc3ccccc3Oc3ccc(Cl)cc32)CC1 [loxapine], the food intake was determined as 0.0252 ± 0.0052.
Consider `OCCN1C[C@H](O)[C@@H](O)[C@H](O)[C@H]1CO` [miglitol] + CN1CCN(C2=Nc3ccccc3Oc3ccc(Cl)cc32)CC1 [loxapine], for which the food intake was determined as 0.0214 ± 0.005.
As for `CC1(C)[C@H](C(=O)O)N2C(=O)C[C@H]2S1(=O)=O` [sulbactam] + CN1CCN(C2=Nc3ccccc3Oc3ccc(Cl)cc32)CC1 [loxapine], the food intake stood at 0.0225 ± 0.0027.
On to `O=C(C1CCCCC1)N1CC(=O)N2CCc3ccccc3C2C1` (stereo not given) [praziquantel] + CN1CCN(C2=Nc3ccccc3Oc3ccc(Cl)cc32)CC1 [loxapine], for which the food intake was determined as 0.0224 ± 0.0023.
Regarding `CC[C@H]1OC(=O)[C@H](C)[C@@H](O[C@H]2C[C@@](C)(OC)[C@@H](O)[C@H](C)O2)[C@H](C)[C@@H](O[C@@H]2O[C@H](C)C[C@H](N(C)C)[C@H]2O)[C@](C)(O)C[C@@H](C)[C@@H]2N[C@@H](COCCOC)O[C@H]([C@H]2C)[C@]1(C)O` [dirithromycin] + CN1CCN(C2=Nc3ccccc3Oc3ccc(Cl)cc32)CC1 [loxapine], the food intake turned out to be 0.0208 ± 0.0079.
Regarding `COc1c(N2C[C@@H]3CCCN[C@@H]3C2)c(F)cc2c(=O)c(C(=O)O)cn(C3CC3)c12` [moxifloxacin (hydrochloride)] + CN1CCN(C2=Nc3ccccc3Oc3ccc(Cl)cc32)CC1 [loxapine], the food intake is 0.0216 ± 0.0034.
As for `CC(=O)O[C@H]1Cc2ccccc2N(C(N)=O)c2ccccc21` [eslicarbazepine (acetate)] + CN1CCN(C2=Nc3ccccc3Oc3ccc(Cl)cc32)CC1 [loxapine], the food intake came to 0.0232 ± 0.0043.
`Cc1cc(C)c2c(c1)[C@@H](N(Cc1cc(C(F)(F)F)cc(C(F)(F)F)c1)c1nnn(C)n1)CCCN2C[C@H]1CC[C@H](C(=O)O)CC1` [Evacetrapib] + CN1CCN(C2=Nc3ccccc3Oc3ccc(Cl)cc32)CC1 [loxapine]: the food intake is 0.0229 ± 0.0033.
For `O=C(O)CCNC(=O)c1ccccc1` [betamipron] + CN1CCN(C2=Nc3ccccc3Oc3ccc(Cl)cc32)CC1 [loxapine], the food intake was 0.0228 ± 0.0023.
Regarding `CCOC(N)=O` [urethane] + CN1CCN(C2=Nc3ccccc3Oc3ccc(Cl)cc32)CC1 [loxapine], the food intake amounted to 0.0215 ± 0.0029.
Consider `CCOC(=O)C(C)(C)Oc1ccc(Cl)cc1` [clofibrate] + CN1CCN(C2=Nc3ccccc3Oc3ccc(Cl)cc32)CC1 [loxapine], for which the food intake was found to be 0.0218 ± 0.0033.

The values above are taken from the supplement of paper PMC6288085.
